An excerpt weighted towards active compounds, which were near 5.9% of everything screened.
HSP90 inh: blocks HSP90-mediated luciferase refolding in reticulocyte lysate. Rabbit reticulocyte lysate, luciferase refolding luminescence, 3 h. inhibition, % at 5.6 µM. 290,000 tested, 0.91% active. AID 1789;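 active = inhibition above the screen-wide mean plus 3 SD, computed separately per campaign, cut at about 16% in these data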;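 also: inhibitors lower the luminescence because luciferase stays unfolded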
AHR activator: human AHR activation; 320,000 tested, 2.5% active; AHR-responsive luciferase reporter cells, luminescence; P35869; activation, % at 5 µM; in the data active = activation above about 47%
HSF1 inh: HSF1 inhibition; activity change, negative = inhibition, % at 7.5 µM (by protocol); 300,000 tested, 0.77% active; NIH3T3-HGL HSE-luciferase, MG132-induced, luminescence 8 h; active compounds read low;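 active = more than half of replicate wells show activity change below -50%, luminescence cut by over half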;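 also: luciferase reports HSF-1 transcriptional activity via heat shock element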
GAA850 FXN act: increases GAA850 frataxin promoter reporter activity; HEK293 lucGAA850 FXN promoter luciferase reporter, 24 h; percent of 10 µM SAHA response; activation, % at 6 µM; 360,000 tested, 0.56% active; AID 540364;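 active = activation above the average of all compounds screened plus 3 SD, cutoff fixed separately per campaign, cut at about 7.5% in these data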
HSF-1 act: increases HSF-1 driven luciferase reporter signal | NIH3T3-HGL HSF-1 luciferase reporter, MG132, 8 h; 100% = twice DMSO control signal | 300,000 tested, 1.7% active | activation, % at 9 µM;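 active = mean replicate activation of at least 50% with a set share of replicates each reaching 50%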
DAX1 inh: NR0B1 (DAX1) inhibition. P51843. AID 504766. inhibition, % at 6.75 µM. 340,000 tested, 0.99% active. HEK293 Gal4-DAX1 luciferase reporter, luminescence;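 active = inhibition above the mean over all tested compounds plus 3 SD, cut at about 4.2% in these data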;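 also: inhibition shows as a rise in luminescence from relieved DAX1 repression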
Target sequence (P51843 207-470 limits assumed): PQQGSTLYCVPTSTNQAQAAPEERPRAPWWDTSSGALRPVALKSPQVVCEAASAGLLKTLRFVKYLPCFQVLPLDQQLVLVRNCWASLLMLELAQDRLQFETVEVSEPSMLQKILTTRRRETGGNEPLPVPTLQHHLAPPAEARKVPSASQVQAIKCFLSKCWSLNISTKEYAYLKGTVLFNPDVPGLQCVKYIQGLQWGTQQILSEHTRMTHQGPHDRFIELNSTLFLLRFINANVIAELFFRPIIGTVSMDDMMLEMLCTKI
GAA30 FXN cntr: GAA30 FXN promoter activation counter-screen; shares compounds with GAA850 FXN act; 1,900 tested, 66% active; HEK293 lucGAA30 FXN promoter luciferase, 24 h; DMSO = 0%, 5 µM ipriflavone = 100%; activation, % at 6 µM;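 active = mean activation above the mean of solvent-only control wells plus 3 SD, cut at about 22% in these data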;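 also: counterscreen of GAA850 promoter hits where activity marks nonselective or luminescence artifacts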
GAA850 confirm: confirmation of GAA850 frataxin (FXN) promoter activators; shares compounds with GAA850 FXN act; HEK293 lucGAA850 FXN promoter luciferase reporter, 24 h; 100% = activation by SAHA; activation, % at 6 µM; 1,900 tested, 86% active; AID 588351;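 active = mean activation above a set limit taken from the primary screen, cut at about 8% in these data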
Of the large screens only hits and unclear results are named; the others gave an inactive call (follow-up assays come after a bar, where shown).

Cc1ccc(Cl)cc1N1CCN(C(=O)C2CCN(c3nnc(-n4cccc4)s3)CC2)CC1	GAA850 FXN act 8.2 | GAA30 FXN cntr inactive | GAA850 confirm inactive
COc1cc(O)c2c(=O)c(-c3ccc(O[C@@H]4O[C@H](CO)[C@@H](O)[C@H](O)[C@H]4O)cc3)coc2c1	GAA850 FXN act 9.0 (no result: AHR activator) | GAA30 FXN cntr 108 | GAA850 confirm 31
COC(=O)[C@H](C)NC(=O)NCc1ccccc1F	GAA850 FXN act 9.4 | GAA30 FXN cntr inactive | GAA850 confirm inactive
c1ccc2c(C3OCC4(CCCCC4)CO3)cccc2c1	none (no result: HSP90 inh, AHR activator, HSF1 inh, HSF-1 act)
COc1ccccc1C(=O)N=c1sc2c(C)ccc(OC)c2n1C	AHR activator 62.4, GAA850 FXN act 9.5 | GAA30 FXN cntr 81.8 | GAA850 confirm 32.4
CS(=O)(=O)N1CCN(c2nc3ccc(Cl)cc3s2)CC1	none
Nc1nc(COC(=O)C2CC(=O)N(Cc3ccccc3Cl)C2)nc(Nc2ccccc2)n1 (stereo not given)	none (no result: HSP90 inh, HSF1 inh, HSF-1 act)
O=[N+]([O-])c1ccccc1N/N=C/c1cccc(O)c1O	GAA850 FXN act 12 | GAA30 FXN cntr 40 | GAA850 confirm 26
CC(NC(=O)c1cc(S(=O)(=O)N(C)C)ccc1N1CCCC1)C1CC2CCC1C2 (stereo not given)	GAA850 FXN act 11 | GAA30 FXN cntr 31 | GAA850 confirm 13
O=C(CCc1nc2ccccc2s1)Nc1ccccc1	none
N#Cc1ccc(S(=O)(=O)N2CCCCC2c2cc(C(=O)Nc3cccc4c3CCCC4)no2)cc1 (stereo not given)	GAA850 FXN act 7.9 (no result: HSP90 inh, AHR activator, HSF1 inh, HSF-1 act, DAX1 inh) | GAA30 FXN cntr 27 | GAA850 confirm 12
O=C(NC12CC3CC(CC(C3)C1)C2)c1cc([N+](=O)[O-])ccc1N1CCOCC1	GAA850 FXN act 10 | GAA30 FXN cntr inactive | GAA850 confirm 10
C[C@H]1CN([C@@H](C)CO)C(=O)CCCn2nncc2CO[C@H]1CN(C)C(=O)c1ccc(N2CCN(C)CC2)cc1	none (no result: HSP90 inh, AHR activator, HSF1 inh, HSF-1 act)
CC(=O)Nc1ccc(C=NNc2ccc([N+](=O)[O-])cn2)cc1	none (no result: HSP90 inh, AHR activator, HSF1 inh, HSF-1 act)
CCn1c(=O)[nH]c(=O)c2c(N)c(C(=O)c3cc(F)ccc3F)sc21	GAA850 FXN act 8.7 | GAA30 FXN cntr 23.1 | GAA850 confirm 17.6
O=C(Cn1c(=O)oc2ccccc21)Nc1nnc(N2CCCCCC2)s1	none
O=C(NC1CCCCC1)C(=O)c1c[nH]c2ccccc12	GAA850 FXN act 8.3 | GAA30 FXN cntr 84.9 | GAA850 confirm 27.7
COc1cc(/C=N/O)ccc1OCc1ccccc1Cl	GAA850 FXN act 12 | GAA30 FXN cntr 122 | GAA850 confirm 38
COCCn1c(=O)[nH]c2cc(C(=O)Nc3nnc(C)s3)ccc21	none
Cc1ccc(C(=O)NCCc2csc(-c3cccnc3)n2)cc1	GAA850 FXN act 19.9 | GAA30 FXN cntr 76.4 | GAA850 confirm 27.3
COC(=O)C1=C(C)NC(=O)/C1=C\c1cc(C)n(-c2c(C)cccc2C)c1C	none
COc1ccc(Cl)cc1CC1(C)C(=O)Nc2ccc(S(=O)(=O)NC3CCCCC3)cc21 (stereo not given)	GAA850 FXN act 16 (no result: HSP90 inh, AHR activator, HSF1 inh, HSF-1 act, DAX1 inh) | GAA30 FXN cntr inactive | GAA850 confirm 13
O=C(Nc1ccc(F)cc1)Nc1ccc(N2CCOCC2)c2nonc12	GAA850 FXN act 8.2 | GAA30 FXN cntr 102.8 | GAA850 confirm 31.8
O=C(OCC(=O)N1CCCCC1)c1cccs1	none (no result: HSP90 inh, HSF1 inh, HSF-1 act)
CCc1ccc(N2C(=O)Nc3ccc(Br)cc3C2(O)C(=O)NCCN(C)C)cc1 (stereo not given)	none
O=C1COc2ccc(C(=O)CCl)cc2N1	GAA850 FXN act 9.8 (no result: DAX1 inh) | GAA30 FXN cntr 202 | GAA850 confirm inactive
Nc1cc(=O)[nH]n1C1CCCCC1	none
CC(C)C[C@@]12C(=O)N(c3cccc(Br)c3)C(=O)N1[C@H](c1ccc(F)cc1)[C@@H]1C(=O)N(C3CCCCC3)C(=O)[C@@H]12	GAA850 FXN act 11 (no result: HSP90 inh) | GAA30 FXN cntr inactive | GAA850 confirm 10.0
COc1cc(/C=C/c2ccc3cccc(O)c3n2)cc(Br)c1OC	GAA850 FXN act 9.2 | GAA30 FXN cntr inactive | GAA850 confirm inactive
Fc1ccc(-c2cn3cc(C(F)(F)F)cc(Cl)c3n2)cc1	GAA850 FXN act 8.8, HSF-1 act 83, DAX1 inh 4.9 | GAA30 FXN cntr 97 | GAA850 confirm 35
COc1ccc(-c2cn3cccc(C)c3n2)cc1Br	GAA850 FXN act 8.4, HSF-1 act 62 | GAA30 FXN cntr 120 | GAA850 confirm 37
O=S(=O)(c1ccccc1)N1CCNCC1	none (no result: HSP90 inh)
CCC(=O)c1ccc(OCC(=O)OC(C)C(=O)NCc2ccc3c(c2)OCO3)cc1 (stereo not given)	none (no result: HSP90 inh)
CC(=O)Nc1cccc(NC(=O)CSc2ncc(C(=O)Nc3ccccc3)c(=O)n2C)c1	GAA850 FXN act 9.7, HSF-1 act 206 (no result: HSP90 inh) | GAA30 FXN cntr inactive | GAA850 confirm 15
CC(C)CCOP(=O)(c1ccc(N(C)C)cc1)C(O)c1c(Cl)cccc1Cl (stereo not given)	GAA850 FXN act 20 | GAA30 FXN cntr 26 | GAA850 confirm 14
Cc1nc(NC(=O)c2ccc(Br)o2)sc1C	none
CC[C@]1(C(=O)OC)[C@H]2C(=O)N(Cc3ccccc3)C(=O)[C@H]2[C@H]2CN(C)C(=NC)N21	none (no result: HSP90 inh, AHR activator, HSF1 inh, HSF-1 act)
CC(C)N=c1scc(-c2ccco2)n1/N=C/c1ccc(O)c(O)c1	GAA850 FXN act 12 (no result: HSF1 inh, HSF-1 act) | GAA30 FXN cntr 68 | GAA850 confirm 42
CCOCCCNC(=O)/C(C#N)=C/c1ccc([N+](=O)[O-])o1	GAA850 FXN act 11 | GAA30 FXN cntr inactive | GAA850 confirm inactive
Oc1ccc(N=Nc2ccc3c(c2)OCCO3)c(O)c1	none
O=C(NCc1cc(Cl)cc(Cl)c1)c1ccc2nc([C@H]3C[C@H](O)[C@@H](CO)O3)[nH]c2c1	none (no result: HSP90 inh, AHR activator, HSF1 inh, HSF-1 act, DAX1 inh)
